# Rows were chosen to be rich in hits. Some 7.3% of all compounds tested hit in one or more screens of this group.
# HCMV inh = inhibitors of human cytomegalovirus. HFF cells, HCMV-luciferase reporter, 72 h; hits give low values. activity change, negative = inhibition, % at 57.5 µM. actives 4.5% (n = 410,000); in the data active means activity change below about -60%; inconclusive means no clear call, values can overlap the other calls; inactive means above about -39%
#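 Steps: HFFs plated, 16 h 37C; compounds added; HCMV-luciferase added to MOI 1 PFU/cell; 72 h 37C; OneGlo reagent, 5 min room temperature; luminescence read, normalized to controls.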
# FMDV antiviral = blocks foot and mouth disease virus; FMDV antiviral cell-based qHTS; AID 1159524; actives 1.2% (n = 410,000); Potency, µM (top dose mostly 57.9 µM), most hits filed as inhibitors; calls by dose curve; tested in HEK293T cells; further: read-out not given here; nearly all actives have a fitted effect of over 45% in size
# HCV inh = blocks hepatitis C virus. Huh7.5.1 HCVcc-Cre infection, luciferase reporter, 44 h. Potency, µM (series often up to 41.8 µM), actives largely listed as inhibitors. actives 3.4% (n = 340,000). AID 651820; active means well fitted inhibition curve with a large enough effect; inconclusive means small, poorly fitted or top-dose-only effect, or another doubt; inactive means no such curve, though single readings can be large or run the other way
#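 1,000 cells/well; 4 h culture; + compound; + HCVcc-Cre (~0.5 moi); 44 h; luciferase substrate, RT 15 min; read 15 sec.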
# VACV Venus inh = inhibitors of vaccinia virus (Venus reporter). actives 0.46% (n = 330,000). Potency, µM (doses to about 36.5 µM), hits mostly inhibitors. Vaccinia virus Venus reporter expression, fluorescence; calls by dose curve; tested in A549 cells; further: nearly all actives have a fitted effect of over 30% in size
# VACV mCherry inh = inhibitors of vaccinia virus infection (mCherry reporter signal); AID 720579; Vaccinia virus mCherry reporter infection, fluorescence; actives 0.63% (n = 310,000); Potency, µM (doses to about 36.5 µM), usual class: inhibitors; calls by dose curve; tested in A549 cells; further: nearly all actives have a fitted effect of over 35% in size
# A number is an active result; n = inactive; u = inconclusive; x = no result given; + = active, no number; ! = repeats disagree.
SMILES,HCMV inh,FMDV antiviral,HCV inh,VACV Venus inh,VACV mCherry inh
O=C1NC(=O)C(Cc2ccccc2F)(C2CCN(Cc3cccn3-c3cccnc3)CC2)N1 (configuration not stated),x,n,x,n,n
Cc1oc(-c2ccc(Cl)cc2)nc1CS(=O)CC(=O)NCc1ccccc1 (configuration not stated),n,n,n,n,n
COc1ccc(CNC(=O)CN2C(=O)NC(C)(c3ccc(C(C)(C)C)cc3)C2=O)cc1 (configuration not stated),n,u,n,n,u
COc1ccc(-c2cc3ccccc3oc2=O)cc1NC(=O)c1ccc([N+](=O)[O-])o1,-66,n,u,u,11µM
CCn1c(=S)sc2c(=O)n(-c3ccccc3)c(SC)nc21,-61,18µM,u,x,x
Cc1nc(SCc2ccc(C(=O)O)cc2)nc2c1CCCC2,-61,u,n,n,n
Cc1ccc(C(=O)Nc2ccc(NC(=O)c3cccs3)cc2)cc1[N+](=O)[O-],n,n,n,x,x
C=CCNC(=S)/N=c1/scc(C)n1C,n,n,n,x,x
Cc1cccc(CN(CC(=O)N/N=C/c2cccs2)S(=O)(=O)c2ccc(Cl)cc2)c1,n,u,11.2µM,u,x
COc1cccc(/C=C(\C)C(=O)c2c(C)cc(C)[nH]c2=O)c1OC,x,n,n,x,x
COc1ccc(S(=O)(=O)N2CCCCC2)cc1-n1cnnn1,n,n,n,n,n
C[C@H](CO)N1C[C@H](C)[C@@H](CN(C)Cc2ccc(-c3ccccc3)cc2)Oc2c(NC(=O)Cc3ccccc3)cccc2C1=O,x,n,u,u,n
Cc1ccc(S(=O)(=O)CC(=O)Nc2ccc3nc(C)sc3c2)cc1,n,n,n,x,x
COc1ccc(COc2cc(-c3cccc(OC)c3)nc3ccc(N)cc23)cc1,-90,n,u,u,u
Cc1cccc(N/C(=N/S(=O)(=O)c2ccccc2)c2ccccc2)n1,n,n,n,n,n
Cc1cc(Cl)ccc1OCC(=O)OCC(=O)NC1CCCC1,n,n,n,n,n
COc1cccc(N2CCN(C(=O)c3ccc4c(=O)n(CCc5ccccc5)c(=O)[nH]c4c3)CC2)c1,n,20µM,x,n,n
O=C(NC1CCN(Cc2ccccc2)CC1)c1cccc(S(=O)(=O)Nc2ccc(F)cc2)c1,-77,n,u,x,x
Cc1cc(O)c(C(=O)/C=C/c2ccccc2Br)c(=O)o1,-87.3,11.2µM,n,n,n
CCCN1CCc2nc(N3CCN(c4ncccn4)CC3)ncc2C1,n,n,x,n,n
NNC(=O)c1cc2cc3ccccc3nc2s1,-66,n,n,x,x
CCN(CC)C(c1ccc(C)cc1)c1nnnn1C1CCCCC1 (configuration not stated),n,n,35µM,x,x
O=C1c2ccc3c4c(ccc(c24)C(=O)N1CCCCO)C(=O)N(CCCCO)C3=O,-99.7,u,7.08µM,x,x
COc1ccc(CNC(=O)Nc2cn(CC(C)C)c(=O)c3ccccc23)cc1,n,n,x,n,n
COc1ccc(C2NN=C(c3c[nH]c4ccccc34)C2O)cc1 (configuration not stated),n,n,11µM,n,n
SMILES,HCMV inh,FMDV antiviral,HCV inh,VACV Venus inh,VACV mCherry inh
COc1ccccc1NC(=O)C(C)Sc1nnc2ccccn12 (configuration not stated),n,n,n,x,x
CN(CCO)C(=O)c1cn(C2CCCN(Cc3cccc4ccccc34)C2)nn1 (configuration not stated),x,n,x,n,n
Cc1nc2scc(-c3ccccc3)c2c(=O)n1N,u,n,n,n,x
COc1ccc(CCN2CC(C(=O)N3CCSCC3)CCC2=O)cc1 (configuration not stated),n,n,n,n,n
O=C(CSc1nc2c([nH]c3ccccc32)c(=O)n1-c1ccccc1)Nc1ccccc1F,n,n,x,n,n
N=c1ccn(Cc2ccc(Cl)cc2)cc1,-92.7,u,1.12µM,u,x
Fc1ccc(N2CCN(c3ncnc4c3nc3n4CCCC3)CC2)cc1,n,1.8µM,x,n,u
CCOC(=O)/C(=C\c1ccccc1)C(=O)CCN1CCOCC1,n,18µM,10µM,n,n
CCOC(=O)C1=C(O)/C(=C\c2cccs2)N=C1C,n,n,n,n,n
COc1ccc(Nc2nc(-c3c[nH]c4ccccc34)cs2)cc1,n,n,u,n,n
O=C(Nc1cccc(-c2csc(Nc3cccc(C(F)(F)F)c3)n2)c1)c1ccccc1,n,u,u,u,u
CC(C)(C)c1ccc(C(=O)N2CCC3(CC2)CC3C(=O)NCCc2ccccn2)cc1 (configuration not stated),x,n,x,n,n
CC(Nc1nc(-c2ccc(F)cc2)cs1)c1nc2cc(Cl)c(N3CCCCC3)cc2n1CCOCCO (configuration not stated),n,u,u,u,u
COc1ccc(S(=O)(=O)N2CCN(c3cc(-c4ccccc4)nc4ncnn34)CC2)cc1,-73,u,10µM,x,x
c1ccc2sc(C3CCN(Cc4nnnn4Cc4ccc5c(c4)OCO5)CC3)nc2c1,u,20µM,u,u,u
O=C1/C(=C/N(C(=O)c2ccco2)c2ccc(Br)cc2)Sc2ccccc21,x,11µM,n,n,n
COCCCN1C(=O)C(CC(=O)NC2CCCCC2)CC(C(=O)N(C)C)=C1C (configuration not stated),n,n,x,n,n
CN(C(=S)NC(=O)C12CC3CC(CC(C3)C1)C2)c1ccc(O)cc1,-61,n,n,x,x
Clc1ccc(-c2nc3ccccn3c2CN2CCCCC2)cc1,-77,u,n,x,x
CC(C)(C)n1nnnc1C(c1ccc(C(F)(F)F)cc1)N(Cc1ccccc1)Cc1ccco1 (configuration not stated),-82,u,u,n,x
Cc1nn(C)c2c1c(-c1ccccc1)cc(=O)n2Cc1ccccc1C#N,n,n,x,n,n
Cc1ccccc1-c1nc(CS(=O)(=O)CC(=O)N(C)C2CCCCC2)c(C)o1,n,u,11µM!,u,u
CC1CCC(C(C)C)C(OC(=O)C[n+]2cccc(C(N)=O)c2)C1 (configuration not stated),n,n,n,n,n
O=C(Nc1ccc(CN2CCOCC2)cc1)c1ccc(Br)cc1,n,n,u,x,x
Cc1ccsc1C(=O)NN=C1CCCCCC1,-99,n,n,x,x
N#Cc1nc(-c2ccc(OCc3ccccc3)cc2)oc1N1CCC(C(N)=O)CC1,n,n,u,u,n
O=C(CN1C(=O)S/C(=C\c2ccc(F)cc2)C1=O)Nc1cccc(S(=O)(=O)NCc2ccco2)c1,-98.5,n,n,n,n
CNS(=O)(=O)c1cn(CC(=O)Nc2cccc(OC)c2)cc1S(=O)(=O)NC,n,n,x,n,n
